# Experimental data from PubChem BioAssay (NCI).
# Compounds without any hit were thinned out: in the full panel of roughly 83,000, 20% have a hit.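 Note: values are percent growth. 100 is the growth of untreated cells, values between 100 and 0 indicate rising inhibition; between -100 and 0 indicates cell death.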 A number with no mark means an inactive call. The source made the active and inactive calls. How the source made its calls: active means growth percent below 10; inactive means the rest.
# System: OVCAR-8 ovarian
# Test: NCI-60 one-dose screen, 48 h (100 = growth as untreated, 0 = no growth, -100 = all killed)
# Conditions: 10 µM unless noted
row,Compound,growth
1,Oc1ccc(O)c2c1C1(Cl)C(Cl)=C(Cl)C2(Cl)C1(Cl)Cl,74%
2,CN(C)P1(N(C)C)=NP(N(C)C)(N(C)C)=NP(N(C)C)(N(C)C)=N1,96.1%
3,CNC(=O)Oc1cccc(OC)c1,108%
4,C[C@]12CC[C@H]3[C@@H](C[C@@H]4N=C(c5ccc(O)cc5)S[C@@]45C[C@H](O)CC[C@]35C)[C@@H]1CC[C@@H]2O,74.2%
5,CC1(C)N=C(N)N=C(N)N1c1ccc(CCCCc2ccc(S(=O)(=O)F)cc2)cc1,24.3%
6,Nc1c(Br)cc2c3c(cccc13)-c1ccccc1-2,70.9%
7,COc1cc2c(cc1OC)CN(C)C(C)C2 (stereo unspecified),105%
8,CC(C)C1c2ccc(O)cc2Oc2nc(N)c(C#N)c(N)c21 (stereo unspecified),96.2%
9,c1ccc2nc(OCCN3CC3)ccc2c1,78.2%
10,CC1(C)N=C(N)N=C(N)N1c1ccc(CNC(=O)Nc2ccc(S(=O)(=O)F)c(Cl)c2)c(Cl)c1,25.4%
11,c1ccc(-c2ccc3ccccc3[o+]2)cc1,96.6%
12,CC1COC(=O)C1 (stereo unspecified),104%
13,COc1ccc(/C=C\c2cc(OC)c(OC)c(OC)c2)cc1N/C=C\C(=O)c1c[nH]c2ccccc12,21.4%
14,CCCC(C)(C)c1ccc2c(c1)OC(C)(C)[C@@H]1CC=C(C)C[C@@H]21,97.7%
15,OC1(c2ccc(Cl)cc2Cl)c2ccccc2C2=NCCN21 (stereo unspecified),102%
16,CC1(CF)NC(=O)NC1=O (stereo unspecified),102%
17,O=C(Nc1ccc(S(=O)(=O)F)cc1)Oc1ccccc1,101%

# System: OVCAR-5 ovarian
# Test: as above
# Conditions: 10 µM unless noted
row,Compound,growth
1,Fc1ccc(C2=NN(c3ccccc3)C(c3sc(N(CCCl)CCCl)nc3Cl)C2)cc1 (stereo unspecified),91.5%
2,CC[C@H](C)[C@H](NC(=O)Nc1ccccc1)C(=O)N(C)[C@H](C[C@@H](OC(C)=O)c1nc(C(=O)N[C@@H](Cc2ccccc2)C[C@H](C)C(=O)OC)cs1)C(C)C,28.9%
3,c1ccc(CCN2CCCCC2Cc2ccccc2)cc1 (stereo unspecified),83%
4,CC(=O)O[C@H]1CCC2(C)C(=CCC3C2CCC2(C)/C(=N/OC(=O)c4ccc(N(CCCl)CCCl)cc4)CCC32)C1 (stereo partly specified),81.7%
5,O=C(N/N=C/c1ccc(N(CCCl)CCCl)cc1)c1cc(=O)[nH]c(=O)[nH]1,134%
6,O=[As]c1ccc(C(=O)c2ccc(Oc3ccccc3)cc2)cc1 (stereo unspecified),-95.4% (active)
7,O=[N+]([O-])c1cc([N+](=O)[O-])c(Cl)c(Cl)c1Cl,65.6%
8,Cc1cc(NC(=O)NCCOc2ccc(N3C(N)=NC(N)=NC3(C)C)cc2Cl)ccc1S(=O)(=O)F,26.6%
9,COc1ccc2c(c1)NC1=C(C(=O)OC1)C2c1cc(OC)c(OC)c(OC)c1 (stereo unspecified),36.1%
10,C=CCc1ccc(OC(=O)Cc2ccccc2)c(OC)c1,110%
11,CC(C)(O)/C=C/C(=O)[C@](C)(O)[C@H]1[C@H](O)C[C@@]2(C)[C@@H]3CC=C4[C@@H](C=C(O)C(=O)C4(C)C)[C@]3(C)C(=O)C[C@]12C,-3.44% (active)
12,C[C@]12CCc3sc(-c4ccc(Cl)cc4)nc3C1=CC[C@@H]1[C@@H]2CC[C@]2(C)C(=O)CC[C@@H]12,98.2%
13,C=CCC1(CC)C(=O)NC(=S)NC1=O,101%
14,NC(Cc1ccc2c(c1)OCO2)c1ccc2c(c1)OCO2 (stereo unspecified),109%
15,O=C(CF)N(O)c1ccc(/C=C/c2ccccc2)cc1,82.6%
16,COc1ccc(/C=C(/C(=O)N2CCCC2)c2cc(OC)c(OC)c(OC)c2)cc1N,54.5%
17,Nc1nc(N)c(-c2ccc(Cl)c(Cl)c2)c(/C=C/c2ccc(S(=O)(=O)F)cc2)n1,80.8%
18,Nc1c(Br)cc([N+](=O)[O-])cc1[N+](=O)[O-],106%
19,Oc1ccc(O)c2c1C1(Cl)C(Cl)=C(Cl)C2(Cl)C1(Cl)Cl,70.1%
20,CN(C)P1(N(C)C)=NP(N(C)C)(N(C)C)=NP(N(C)C)(N(C)C)=N1,104%

row,Compound,growth
1,CCCCNCCc1ccccn1,101%
2,CNC(=O)Oc1cccc(OC)c1,113%
3,C=C=[CH][Sn]([c]1ccccc1)([c]1ccccc1)[c]1ccccc1,-60.3% (active)
4,NC(=O)SCC(=O)Nc1ccc([As](=O)(O)O)cc1,125%
5,C[C@]12CC[C@H]3[C@@H](C[C@@H]4N=C(c5ccc(O)cc5)S[C@@]45C[C@H](O)CC[C@]35C)[C@@H]1CC[C@@H]2O,106%
6,CC1(C)N=C(N)N=C(N)N1c1ccc(CCCCc2ccc(S(=O)(=O)F)cc2)cc1,41.2%
7,Nc1c(Br)cc2c3c(cccc13)-c1ccccc1-2,76.8%
8,COc1cc2c(cc1OC)CN(C)C(C)C2 (stereo unspecified),101%
9,CC(C)C1c2ccc(O)cc2Oc2nc(N)c(C#N)c(N)c21 (stereo unspecified),104%
10,c1ccc2nc(OCCN3CC3)ccc2c1,86.2%
11,CC1(C)N=C(N)N=C(N)N1c1ccc(CNC(=O)Nc2ccc(S(=O)(=O)F)c(Cl)c2)c(Cl)c1,26.4%
12,c1ccc(-c2ccc3ccccc3[o+]2)cc1,103%
13,CSc1ccccc1NP1(=O)OCC(C)([N+](=O)[O-])CO1 (stereo unspecified),93.7%
14,CC1COC(=O)C1 (stereo unspecified),102%
15,C[CH2][Pb]([CH2]C)([CH2]C)[O]C(=O)COc1ccccc1,-5.58% (active)
16,COc1ccc(/C=C\c2cc(OC)c(OC)c(OC)c2)cc1N/C=C\C(=O)c1c[nH]c2ccccc12,18.8%
17,CCCC(C)(C)c1ccc2c(c1)OC(C)(C)[C@@H]1CC=C(C)C[C@@H]21,107%
18,OC1(c2ccc(Cl)cc2Cl)c2ccccc2C2=NCCN21 (stereo unspecified),94.4%
19,O=C(Nc1ccc(S(=O)(=O)F)cc1)Oc1ccccc1,102%
